TrxR1 substrate = substrates of rat thioredoxin reductase 1; O89049; purified TrxR1 substrate turnover, NADPH consumption readout; Potency, µM (highest dose often 114 µM); 0.01% of 390,000 active; AID 588456; further: nearly all actives have a fitted effect of over 50% in size
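Rat TrxR1, dispensed at 90 nM, was prereduced with 400 uM NADPH (final) for 5 min at ~22 deg C, then incubated with compound 15 min before 400 uM selenite. A first-read NADPH fluorescence drop versus no-compound background flagged substrates.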
A-T KAP1 phos = candidate therapy for ataxia-telangiectasia; F2112 A-T fibroblasts, KAP-1 phosphorylation AlphaLISA; neocarzinostatin DNA damage 30 min before lysis; Potency, µM (highest dose often 57.5 µM), usual class: activators; 0.19% of 320,000 active; further: nearly all actives have a fitted effect of over 45% in size
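ATM-like activity read as KAP-1 phosphorylation via AlphaLISA donor/acceptor antibody pairs after lysis and 6 hr at 25C. Cells were ATM-null patient fibroblasts (F2112, hTERT), dosed 60 min, then exposed to the DSB inducer NCS for 30 min.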
Pin1 inhibitor = human Pin1 inhibition; Q13526; Pin1 FP peptide displacement, HiFluor488, 10 min; Potency, µM (top dose mostly 115 µM), usual class: inhibitors; 0.009% of 390,000 active; AID 504891; active means well fitted inhibition curve with a large enough effect in the polarisation, with a control signal flat, not every such curve was filed as active; inconclusive means small, poorly fitted or top-dose-only effect, or effect the other way, or a change in a side signal; inactive means no such curve, though single readings can be large or run the other way; the % refers to the polarisation
Target sequence (Q13526 whole entry, looked up): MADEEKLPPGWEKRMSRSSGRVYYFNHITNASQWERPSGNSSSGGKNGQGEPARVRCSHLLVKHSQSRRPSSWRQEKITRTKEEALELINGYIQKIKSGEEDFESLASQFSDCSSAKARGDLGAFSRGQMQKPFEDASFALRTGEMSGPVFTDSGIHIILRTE
TrxR1 inh-1 = inhibitors of rat thioredoxin reductase 1; O89049; recombinant rTrxR1, NADPH fluorescence consumption, selenite substrate; Potency, µM (titrated, usually from 114 µM), most hits filed as inhibitors; 1% of 390,000 active; further: nearly all actives have a fitted effect of over 65% in size
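Rat TrxR1 (90 nM in the dispensed reagent) was pre-reduced with 400 uM NADPH for 5 min at room temperature, then incubated with compound for 15 min. After 400 uM selenite was added, NADPH fluorescence (Ex 340/Em 450 nm) was followed for 8 min.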
N370S GC = inhibitors or activators of N370S glucocerebrosidase for Gaucher disease; P04062; N370S GC spleen homogenate, 4MU-glucoside fluorescence; Potency, µM (series often up to 59.4 µM), most hits filed as inhibitors; 0.092% of 330,000 active
Akt phos inh = inhibitors of Akt phosphorylation; 0.32% of 360,000 active; Neuro2A IGF-stimulated pAkt S473 HTRF, 20 min; stronger effect = lower value; activity change, % for hits at 50 µM; in the data active means activity change below about -80%; inconclusive means mostly about -51% to -80%
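Single-point screen (50 µM final compound) in Neuro2A cells stimulated 20 min with 6 nM IGF at 37 deg C. After lysis, Ser473-phosphorylated Akt read by HTRF (ex 330 nm, em 615/665 nm) as the 665/615 ratio.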
TRb-SRC2 inh = confirmation of human TRb-SRC2 interaction inhibitors; shares compounds with TrxR1 inh-1; AlphaScreen TRb LBD-SRC2 peptide binding, luminescence; Potency, µM; 50% of 30 active; calls by dose curve
HepG2 viability = HepG2 cytotoxicity, 72 h ATP readout; shares compounds with TrxR1 inh-1; HepG2 viability, ATP luminescence (CellTiter-Glo), 72 h; Potency, µM; 50% of 40 active; AID 2447; calls by dose curve
AR SRC2 FP = disrupts human androgen receptor binding to SRC2 peptide; shares compounds with TrxR1 inh-1; AR-LBD Tx-SRC2-3 fluorescence polarization, 3 h; calls only; 25 tested, under 10 active; AID 2448; call rule not given here
PPARg DRIP2 FP = selectivity of TRb-SRC2 inhibitors: human PPARgamma coactivator binding inhibition; 25 tested, under 10 active; shares compounds with TrxR1 inh-1; Potency, µM; PPARg LBD / Texas Red DRIP-2 peptide, fluorescence polarization, 3 h; calls by dose curve
VDR-SRC2 FP sel = selectivity of TRb-SRC2 inhibitors: human vitamin D receptor-SRC2 inhibition | AID 2455 | Potency, µM | shares compounds with TrxR1 inh-1 | VDR LBD/SRC2-3 peptide, fluorescence polarization, 3 h | 25 tested, under 10 active; calls by dose curve
Target sequence (P11473 whole entry, looked up, the tested form may be a part): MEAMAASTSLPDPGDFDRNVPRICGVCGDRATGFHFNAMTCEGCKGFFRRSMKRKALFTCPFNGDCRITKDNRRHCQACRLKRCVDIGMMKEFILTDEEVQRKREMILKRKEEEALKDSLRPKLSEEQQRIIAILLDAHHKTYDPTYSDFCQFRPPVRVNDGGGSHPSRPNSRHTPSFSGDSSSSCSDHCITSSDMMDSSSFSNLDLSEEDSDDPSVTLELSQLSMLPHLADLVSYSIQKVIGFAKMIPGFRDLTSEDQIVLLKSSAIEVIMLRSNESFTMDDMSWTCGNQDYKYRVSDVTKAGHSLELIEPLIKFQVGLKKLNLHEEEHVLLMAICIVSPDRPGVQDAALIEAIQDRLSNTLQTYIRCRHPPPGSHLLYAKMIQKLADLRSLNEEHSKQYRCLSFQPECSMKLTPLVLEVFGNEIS
TRb SRC2 FluoFP = confirmation of human TRb-SRC2 interaction inhibitors; shares compounds with TrxR1 inh-1; TRb LBD / fluorescein-SRC2 peptide, fluorescence polarization; 20 tested, under 10 active; Potency, µM; call rule not given here
GR inh = glutathione reductase inhibition, TrxR1 selectivity check. AID 652020. activity change, negative = inhibition, % at 57.1 µM. 55 tested, under 10 active. purified GR, DTNB reduction absorbance 405 nm kinetic. shares compounds with TrxR1 inh-1
TrxR1 inh-2 = blocks rat thioredoxin reductase 1 in hit validation. shares compounds with TrxR1 inh-1. recombinant TrxR1, NADPH fluorescence consumption, selenite substrate. Potency, µM, actives largely listed as inhibitors. 50% of 55 active. AID 652023
TrxR1 insulin = TrxR1 inhibition in insulin mechanism assay. TrxR1 Trx-coupled insulin reduction, NADPH absorbance 340 nm. shares compounds with TrxR1 inh-1. Potency, µM. 20% of 55 active;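 active means compounds with a measured potency under 100 micromolar; inconclusive means filed, but no rule given; inactive means potency at or above that, or unmeasurable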
TrxR1 inh-3 = blocks rat TrxR1 reduction of DTNB. shares compounds with TrxR1 inh-1. purified TrxR1, DTNB reduction, A412. Potency, µM. 90% of 55 active. AID 652256;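 active means a half-inhibiting concentration could be measured and was below 100 µM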
Numbers stand for hits; n = inactive; u = inconclusive; x = no result given; ! = a repeat was not active. This is a sample that favours compounds with a hit; in the whole collection about 1.4% have one here. Unless noted, the call rests on the fitted dose curve; in most records, active means well fitted curve in the direction sought with a large enough effect; inconclusive means small, poorly fitted or top-dose-only effect, or another doubt; inactive means no such curve, though single readings can be large; an effect the other way counts as inactive or inconclusive.

SMILES	TrxR1 substrate	A-T KAP1 phos	Pin1 inhibitor	TrxR1 inh-1	N370S GC	Akt phos inh	HepG2 viability	others
CC1CCN(C(=O)C(C)OC(=O)c2ccc(S(C)(=O)=O)c([N+](=O)[O-])c2)CC1 (stereo not given)	n	x	n	11.2µM	x	x	n	TRb-SRC2 inh=7.3µM;AR SRC2 FP=n;PPARg DRIP2 FP=n;VDR-SRC2 FP sel=n;TRb SRC2 FluoFP=3.6µM
c1csc(-c2nn3c(C4CCCCC4)nnc3s2)c1	n	x	n	n	x	n	x
O=C(COC(=O)c1ccc(F)c([N+](=O)[O-])c1)NC1C2CC3CC(C2)CC1C3 (stereo not given)	x	x	x	x	x	x	u	TRb-SRC2 inh=8.7µM;AR SRC2 FP=n;PPARg DRIP2 FP=n;VDR-SRC2 FP sel=n
COc1ccc(C2=CC3=C(Br)C(=O)C(C)(OC(=O)c4cnc5ccccc5n4)C(=O)C3=CO2)cc1 (stereo not given)	x	x	x	x	n	x	x
Cc1cc2c(s1)c1cnn(Cc3cc(F)cc(F)c3)c(=O)c1n2C	x	x	n	x	x	x	x
Cn1cccc1C(=O)NC(=O)COC(=O)c1ccc(S(C)(=O)=O)c([N+](=O)[O-])c1	n	n	u	4.47µM!	x	n	u	TRb-SRC2 inh=26.8µM;AR SRC2 FP=n;PPARg DRIP2 FP=51.6µM;VDR-SRC2 FP sel=u;TRb SRC2 FluoFP=u
C=Cc1nc(Nc2cc(F)cc(F)c2)nc(NC2CCCC2)n1	x	x	n	x	x	x	x
CC1CCN(C(=O)COC(=O)c2ccc(S(C)(=O)=O)c([N+](=O)[O-])c2)CC1	x	x	x	x	x	x	20µM
COc1ccc(CNC(=O)C2CCN(S(=O)(=O)c3ccc4c(c3)CCCN4C(C)=O)CC2)cc1	n	x	n	n	x	x	x
O=C1Nc2ccccc2N(O)N1c1cc(-c2cccc(Cl)c2)no1	n	n	n	n	n	n	x
CN(C)c1ccc(C(=C2C=CC(=[N+](C)C)C=C2)c2ccccc2)cc1	x	x	x	x	n	x	x
CCOCCCNC(=O)C1CCN(c2nc3ccc(C)cc3[nH]2)CC1	n	x	n	n	x	x	x
O=C(COC(=O)c1ccc(Cl)c([N+](=O)[O-])c1)NC1C2CC3CC(C2)CC1C3 (stereo not given)	x	x	x	x	x	x	n	TRb-SRC2 inh=n;AR SRC2 FP=n;PPARg DRIP2 FP=n;VDR-SRC2 FP sel=n
C[C@@H]1CC=C[C@H]2[C@H]1C(=O)N(Cc1ccccc1)[C@H]2c1ccc2ccccc2c1Br	n	n	n	15.8µM	n	n	x	GR inh=n;TrxR1 inh-2=5.32;TrxR1 insulin=n;TrxR1 inh-3=0.95µM
COc1cc(Cl)c(C)cc1NC(=O)C(OC(=O)CNC(=O)c1ccccc1)c1ccccc1 (stereo not given)	x	x	n	x	x	x	x
COc1ccc(Cc2nnc(SCC(=O)NCCc3ccccc3)o2)cc1	n	n	u	n	n	n	x
COC(=O)C1=C(C)N(CCc2c[nH]c3ccccc23)C(=O)/C1=C\N(C)C	n	n	n	10µM	n	n	x	GR inh=n;TrxR1 inh-2=9.47;TrxR1 insulin=36µM;TrxR1 inh-3=0.122µM
O=C1N/C(=C/c2ccc(N3CCOCC3)o2)C(=O)N1c1ccccc1	n	n	u	7.08µM	n	n	x	GR inh=n;TrxR1 inh-2=2.12;TrxR1 insulin=n;TrxR1 inh-3=2.11µM
O=C(COC(=O)c1cccc([N+](=O)[O-])c1Cl)NC1C2CC3CC(C2)CC1C3 (stereo not given)	x	x	x	x	x	x	n	TRb-SRC2 inh=44.4µM;AR SRC2 FP=n;PPARg DRIP2 FP=n;VDR-SRC2 FP sel=n
O=[S+]([O-])(c1c(F)cccc1F)N1CCN([S+](=O)([O-])c2cccc3nonc23)CC1	x	x	n	x	x	x	x
CCC(C)(C)n1nnnc1C(c1ccc(O)c(OC)c1)N1CCc2ccccc2C1 (stereo not given)	n	n	n	0.0794µM	n	n	x	GR inh=n;TrxR1 inh-2=0.336;TrxR1 insulin=n;TrxR1 inh-3=0.011µM
COc1ccc(NC(=O)Cc2ccc(Cl)c(Cl)c2)cn1	n	n	n	n	n	n	x

Bioassay records deposited in PubChem BioAssay by National Center for Advancing Translational Sciences (NCATS).
